Measured values: paper PMC7819943, “Rice protein-binding microarrays: a tool to detect cis-acting elements near promoter regions in rice”
Over roughly 68,000 sequences, “fluorescence intensity (a.u.)” has its median near 9,100; the highest 2% begin near 16,000. The entries come from a sample that favours the highest values as a whole.

Target: OsWRKY34 (Oryza sativa, UniProt Q0JBA9 1-250)
Experiment: protein-binding microarray (RPBM); PBS, 2% BSA, 51.3 ng/ul salmon testes DNA, 50 uM zinc acetate, 200 nM TF, 25 C, 1 h; high values mean tight binding
Conditions: protein: recombinant; tags: N-terminal polyhistidine and DsRed monomer fusion (pET32a); label: CyDye5-dUTP incorporated in the synthesized complementary strand; 3' TTTTT single-stranded linker to array surface; dsDNA, one strand shown
How it was run: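 In PBS with 2% BSA, salmon testes DNA and 50 µM zinc acetate, 200 nM protein was incubated on a custom Agilent array at 25 °C for 1 h and then washed off. The array had been made double-stranded by primer extension with Cy5-dUTP and blocked with 2% BSA. The proteins were transcription factors fused N-terminally to polyhistidine and DsRed, expressed in E. coli BL21-CodonPlus and purified on Ni–NTA. The binding signal is per-feature fluorescence intensity (arbitrary units) from an Axon 4000B scanner.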

Chain of OsWRKY34 (Q0JBA9 entry or part of it): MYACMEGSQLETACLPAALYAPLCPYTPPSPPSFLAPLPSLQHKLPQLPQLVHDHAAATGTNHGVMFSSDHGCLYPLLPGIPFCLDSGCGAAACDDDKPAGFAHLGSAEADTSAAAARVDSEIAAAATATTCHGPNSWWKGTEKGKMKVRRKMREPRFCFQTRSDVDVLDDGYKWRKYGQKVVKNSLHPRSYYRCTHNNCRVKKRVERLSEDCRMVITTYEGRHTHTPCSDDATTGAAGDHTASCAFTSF

Sequence	binding signal
GTGGGGTCGGGTACTCGCGTGGGCCCACCTGGCCGGTCAACGGAGTCACCTAGTGCAG	10200 fluorescence intensity (a.u.)
GGGAGGGCAACTGAAGAGGAGTGGCGAGGGAGGGCTTTTGCGGAGTCACCTAGTGCAG	12200 fluorescence intensity (a.u.)
TACATTACTTCATATTTTTTTCTGTTTGTGATTTCTATTTCGGAGTCACCTAGTGCAG	9740 fluorescence intensity (a.u.)
TCCCAGCAAATGCAACGCTCGTACTCCTCGCATCAACAGCCGGAGTCACCTAGTGCAG	8210 fluorescence intensity (a.u.)
CTGATTCGAACGCAGCCATAGTCACTCTTTCACTCTCACTCGGAGTCACCTAGTGCAG	11000 fluorescence intensity (a.u.)
CTTCTAAACATAGCTTCCACAATCGTCTCCGGGCCCTTCTCGGAGTCACCTAGTGCAG	8320 fluorescence intensity (a.u.)
CGCCATCACTGCCAAGCTCGCCGGCTACATCGCCCGCGCCCGGAGTCACCTAGTGCAG	8040 fluorescence intensity (a.u.)
ATTAATTCTGTTTTTTTCAAGTCTCTCTCGCTCTCGCTCCCGGAGTCACCTAGTGCAG	8820 fluorescence intensity (a.u.)
TAATGGGATGGGTGAAAAGTTATTGTTTTTGGTAGGCCTTCGGAGTCACCTAGTGCAG	9640 fluorescence intensity (a.u.)
AGTCCCAAGTCACAACTGACAACAAGGCAACTACTACTACCGGAGTCACCTAGTGCAG	8360 fluorescence intensity (a.u.)
ATTGCCGTTTATATTTGGTCAAATTTAAACGTTTTCTTTTCGGAGTCACCTAGTGCAG	8020 fluorescence intensity (a.u.)
AGGTTGCCAGCGTGTGGGGTGGGTTATTTTCGTGTGCGGGCGGAGTCACCTAGTGCAG	11100 fluorescence intensity (a.u.)
TGCACCTGTTTGGCTTAGTACCAGTGCGCTACTGGTTTCACGGAGTCACCTAGTGCAG	9680 fluorescence intensity (a.u.)
TGAGGTGAGGGCAGGGGCAGGGGCAGGGCGGACTGGCCAACGGAGTCACCTAGTGCAG	8680 fluorescence intensity (a.u.)
ATCAAAGTTGCTGGGGTTAATTTGGGTTCTTGGTTGTGAACGGAGTCACCTAGTGCAG	15600 fluorescence intensity (a.u.)
GGGTTTGGGTTTTTAGGTTTGGGGAGTTGGGCTGTGTTTACGGAGTCACCTAGTGCAG	22100 fluorescence intensity (a.u.)
TATCACGATATTCTACCTCGCTCTCATGGGCTAGATCACCCGGAGTCACCTAGTGCAG	9500 fluorescence intensity (a.u.)
GGCGAAGTGGTGGGTGCGTTGGGGCGAGGCGGAGCGGTGGCGGAGTCACCTAGTGCAG	8050 fluorescence intensity (a.u.)
TTTCACTTGCTTGTTTTTCATGTCCACACTTCCCAACTCACGGAGTCACCTAGTGCAG	16600 fluorescence intensity (a.u.)
CAGGGCCATGTTCGCTGATACATTGTGTTGGATTGCACTGCGGAGTCACCTAGTGCAG	8030 fluorescence intensity (a.u.)
ATCCAAGCCGTCCATCTTCACCCGTCACTGTCACTCGCCACGGAGTCACCTAGTGCAG	16900 fluorescence intensity (a.u.)
TAGGTTTTTTTTTACTTTTTAACTTGGCTGATTTTATTGACGGAGTCACCTAGTGCAG	8760 fluorescence intensity (a.u.)

Sequence	binding signal
CCGTTGACATTTTATCTAACGTTTGACCATTCGTCTTATTCGGAGTCACCTAGTGCAG	15900 fluorescence intensity (a.u.)
ACCGTGTTGCTGCCTGGTGCTCGCTTTGTTCGTAGGCCTTCGGAGTCACCTAGTGCAG	8520 fluorescence intensity (a.u.)
CAAACTTCTAATTTTTCCGTCACATCAAATGTTTGGATATCGGAGTCACCTAGTGCAG	34900 fluorescence intensity (a.u.)
GCCTTTTTTCCTTTGTCTTTTTCCGGCCCGCGTTCTTTTTCGGAGTCACCTAGTGCAG	17400 fluorescence intensity (a.u.)
TGCTCGGACCATTCCCCGCCCACCATCGCTGCACACTTTTCGGAGTCACCTAGTGCAG	17200 fluorescence intensity (a.u.)
ACGATCAGTGTCATCACAGGGCGGCGGGGTTCCTATCCATCGGAGTCACCTAGTGCAG	13200 fluorescence intensity (a.u.)
TATGTGTTTTTTGCCGATTAAATTATTACGGGATATATAACGGAGTCACCTAGTGCAG	9680 fluorescence intensity (a.u.)
AATGGTCAAACATGTGAGAAAAAGTCAACGGCGTTATCTACGGAGTCACCTAGTGCAG	15500 fluorescence intensity (a.u.)
GATGGCGTACCAAAGTACTGGTAAAAACATCTTCAGTTTTCGGAGTCACCTAGTGCAG	22300 fluorescence intensity (a.u.)
CGCTTACAGTCCACTCTCCACTGCGCCCGCATGAGTCATGCGGAGTCACCTAGTGCAG	8880 fluorescence intensity (a.u.)
CTCATGTTTGACCATTCGTCTTATTTAAAAACTTTTGTGACGGAGTCACCTAGTGCAG	8180 fluorescence intensity (a.u.)
CTTTTCATCTTCTTGACGACTTGGTTGTTTGATTCATTTACGGAGTCACCTAGTGCAG	8830 fluorescence intensity (a.u.)
TTGACTTTTTATTAACGTTTGACCATTTGTTTTATTTAAACGGAGTCACCTAGTGCAG	12000 fluorescence intensity (a.u.)
CATTGATTTTTTTTCTGTTTTCATGATCAATTTTTTTTCTCGGAGTCACCTAGTGCAG	11100 fluorescence intensity (a.u.)
TTCTTTTTTTGGCTTCCTTTTTTTTGTGTGTATATATGTACGGAGTCACCTAGTGCAG	13700 fluorescence intensity (a.u.)
GTACTCCCTCTGACCCTAAATATTTGACGTCGTTGACTTTCGGAGTCACCTAGTGCAG	16300 fluorescence intensity (a.u.)
GTCGTCTCATACCAATCGTGCGGCGGCGGCGGCGGGGATGCGGAGTCACCTAGTGCAG	10400 fluorescence intensity (a.u.)
TCTTTTGAGCACCCCACTGGCCATGGTCTTTTATCGTCCCCGGAGTCACCTAGTGCAG	8490 fluorescence intensity (a.u.)
GACGGCGACCGAAGGGGACAAGGAGGCGGGGCGGGGCGGCCGGAGTCACCTAGTGCAG	14000 fluorescence intensity (a.u.)
AGCCTTCCGGTGAACTCCGGCGACGGGCGGGTGTGGGGATCGGAGTCACCTAGTGCAG	11000 fluorescence intensity (a.u.)
GCCGAGCCCCATCTTCTGCTGCGACCCCGTAGCGCTCAACCGGAGTCACCTAGTGCAG	9240 fluorescence intensity (a.u.)
CTCGATTGCGTGTTGTAGATTTTGTGTTTTTGTTCTTGCGCGGAGTCACCTAGTGCAG	8030 fluorescence intensity (a.u.)
